Inconclusive results are not listed. Entries that show only a call come without a potency. Unmarked numbers belong to inactive results. Active and inactive are the calls of the source. Calls come from the whole dose curve; as a rule, active = well fitted curve in the direction sought with a large enough effect; inconclusive = small, poorly fitted or top-dose-only effect, or another doubt; inactive = no such curve, though single readings can be large; an effect the other way counts as inactive or inconclusive.
Experiments:
[1] = molecular target: Rap guanine nucleotide exchange factor 3 (Homo sapiens) (UniProt O95398); assay: Confirmatory qHTS for antagonist of cAMP-regulated guanine nucleotide exchange factor 3 (EPAC1) (AID 1645880); note: nearly all actives have a fitted effect of over 55% in size; note: potency is the fitted concentration of half-maximal effect
Sequence of Rap guanine nucleotide exchange factor 3 (Homo sapiens) (O95398 whole entry, looked up): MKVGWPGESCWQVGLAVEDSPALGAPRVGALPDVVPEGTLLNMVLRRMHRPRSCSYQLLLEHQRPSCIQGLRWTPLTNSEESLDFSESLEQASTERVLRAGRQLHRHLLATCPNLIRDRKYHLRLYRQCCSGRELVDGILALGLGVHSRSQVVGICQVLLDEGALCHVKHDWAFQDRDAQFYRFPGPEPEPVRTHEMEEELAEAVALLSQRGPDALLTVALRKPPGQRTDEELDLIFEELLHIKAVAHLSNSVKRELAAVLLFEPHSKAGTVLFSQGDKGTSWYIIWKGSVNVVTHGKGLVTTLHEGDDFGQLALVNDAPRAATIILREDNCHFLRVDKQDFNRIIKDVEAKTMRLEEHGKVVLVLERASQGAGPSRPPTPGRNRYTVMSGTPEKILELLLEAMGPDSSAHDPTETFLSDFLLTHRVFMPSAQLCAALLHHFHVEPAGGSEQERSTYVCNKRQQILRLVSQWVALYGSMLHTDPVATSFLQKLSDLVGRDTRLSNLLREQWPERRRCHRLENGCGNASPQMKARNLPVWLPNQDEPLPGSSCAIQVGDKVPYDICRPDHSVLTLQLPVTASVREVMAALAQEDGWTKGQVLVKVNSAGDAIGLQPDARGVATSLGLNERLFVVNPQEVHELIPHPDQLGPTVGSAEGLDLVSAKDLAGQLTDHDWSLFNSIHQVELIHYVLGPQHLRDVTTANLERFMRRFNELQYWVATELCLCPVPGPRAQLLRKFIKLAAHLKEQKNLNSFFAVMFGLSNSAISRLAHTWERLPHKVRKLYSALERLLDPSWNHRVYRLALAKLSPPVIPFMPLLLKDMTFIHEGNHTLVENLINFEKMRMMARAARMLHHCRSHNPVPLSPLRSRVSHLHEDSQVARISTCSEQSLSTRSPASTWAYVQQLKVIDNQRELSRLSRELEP
Method in brief: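 Nucleotide exchange uses 100 nM EPAC1, 250 nM RAP1B-BODIPY-GDP and 50 uM GDP, with compounds in a concentration-titration series. After 5 min at room temperature, fluorescence (480 nm ex/540 nm em) is read every 5 min for 30 min. Data are normalized to control ATA and DMSO.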

[2] = molecular target: Rap guanine nucleotide exchange factor 3 (Homo sapiens) (UniProt O95398); assay: Confirmatory qHTS for agonist of cAMP-regulated guanine nucleotide exchange factor 3 (EPAC1) (AID 1645881);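 note: EPAC1 catalysed release of BODIPY-GDP from Rap1B seen as fluorescence loss; nearly all actives have a fitted effect of over 75% in size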
[3] = molecular target: Rap guanine nucleotide exchange factor 4 (Homo sapiens) (UniProt Q8WZA2); assay: Confirmatory qHTS for agonist of cAMP-regulated guanine nucleotide exchange factor 4 (EPAC2) (AID 1645884);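 note: nucleotide exchange releases bodipy-GDP from Rap1 and this lowers its fluorescence; nearly all actives have a fitted effect of over 65% in size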
Sequence of Rap guanine nucleotide exchange factor 4 (Homo sapiens) (Q8WZA2 whole entry, looked up): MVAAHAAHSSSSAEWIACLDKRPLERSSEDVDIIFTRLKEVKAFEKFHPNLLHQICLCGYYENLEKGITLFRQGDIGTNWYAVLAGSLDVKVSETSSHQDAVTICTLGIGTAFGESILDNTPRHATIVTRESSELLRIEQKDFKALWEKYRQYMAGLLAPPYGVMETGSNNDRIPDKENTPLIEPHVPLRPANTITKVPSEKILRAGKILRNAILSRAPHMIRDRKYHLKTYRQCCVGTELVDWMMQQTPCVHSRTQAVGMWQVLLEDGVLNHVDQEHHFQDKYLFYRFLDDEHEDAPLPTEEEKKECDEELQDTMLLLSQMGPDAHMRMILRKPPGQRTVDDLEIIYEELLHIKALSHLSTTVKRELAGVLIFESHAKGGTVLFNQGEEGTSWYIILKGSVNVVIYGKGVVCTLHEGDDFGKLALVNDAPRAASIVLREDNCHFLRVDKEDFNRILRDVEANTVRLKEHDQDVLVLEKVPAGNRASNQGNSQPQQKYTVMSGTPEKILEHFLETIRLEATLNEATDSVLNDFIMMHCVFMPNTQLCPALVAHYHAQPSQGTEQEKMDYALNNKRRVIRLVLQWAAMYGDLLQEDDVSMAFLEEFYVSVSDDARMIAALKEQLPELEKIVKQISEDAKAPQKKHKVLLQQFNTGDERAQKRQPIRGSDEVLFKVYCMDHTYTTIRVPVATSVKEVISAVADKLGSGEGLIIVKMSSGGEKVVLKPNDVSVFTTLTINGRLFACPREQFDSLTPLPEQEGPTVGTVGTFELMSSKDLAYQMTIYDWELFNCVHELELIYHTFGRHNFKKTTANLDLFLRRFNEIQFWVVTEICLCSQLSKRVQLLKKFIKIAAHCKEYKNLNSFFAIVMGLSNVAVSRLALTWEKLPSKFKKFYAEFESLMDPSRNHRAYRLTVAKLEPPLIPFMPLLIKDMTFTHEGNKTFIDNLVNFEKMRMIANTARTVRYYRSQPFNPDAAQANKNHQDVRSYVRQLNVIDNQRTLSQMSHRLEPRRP

[4] = molecular target: Rap guanine nucleotide exchange factor 4 (Homo sapiens) (UniProt Q8WZA2); assay: Confirmatory qHTS for antagonist of cAMP-regulated guanine nucleotide exchange factor 4 (EPAC2) (AID 1645885); note: nearly all actives have a fitted effect of over 25% in size; note: potency is the fitted concentration of half-maximal effect
[5] = molecular target: Rap guanine nucleotide exchange factor 3 (Homo sapiens) (UniProt O95398); assay: Counterscreen qHTS for antagonist of cAMP-regulated guanine nucleotide exchange factor 3 (EPAC1) (AID 1645888);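 note: fluorescence loss as bound BODIPY-GDP is released from Rap1B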
Method in brief: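 Measured: fluorescence of BODIPY-GDP bound to Rap1B, which falls as exchange proceeds. Conditions include 50 uM competing GDP, 5 and 30 min reads, and a later cAMP challenge for antagonist detection.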

Structure (SMILES) | Potency [1] | Potency [2] | activation [3] | Potency [4] | activity change, negative = inhibition [5] | Potency [3] | Potency [5] | outcome [4]
CN(C)C(=O)CCc1ccc2c3c([nH]c2c1)[C@]1(C)[C@@H](C(=O)N2CCCCC2)C[C@H](CC(=O)NCCc2ccccn2)C(=O)N1CC3 | inactive | inactive | -3.15% [at 17.1 µM, percent relative to cAMP agonist control] | inactive | -16% [at 30.8 µM] |  |  | 
COc1ccc(S(=O)(=O)N2CCCC2)cc1C(C)C | inactive | inactive | -3.36% [at 17.1 µM, percent relative to cAMP agonist control] | inactive | -3.04% [at 30.8 µM] |  |  | 
CC(=O)C(Sc1nnnn1-c1ccc(O)cc1)c1ccccc1 (stereo not given) | inactive | inactive |  | inactive |  | inactive | inactive | 
COc1cc(Cl)c(C)cc1NC(=O)CSc1cc(Cl)ccc1Cl | 67.5 µM (active) | inactive |  | inactive |  | inactive | inactive | 
CNc1ccc(/C=C(\C#N)C(=O)Nc2ccccn2)cc1[N+](=O)[O-] | inactive | inactive | 0.449% [at 17.1 µM, percent relative to cAMP agonist control] | inactive | -23.3% [at 30.8 µM] |  |  | 
C=CCSc1nc2ccccc2c(=O)n1C1CCOC(C)(C)C1 (stereo not given) | inactive | inactive |  | inactive |  | inactive | inactive | 
CCn1c(CSc2nc3ccccc3s2)nnc1SCC(=O)c1ccc(O)c(O)c1 | inactive | inactive |  | inactive |  | inactive | inactive | 
CN(CCC#N)C(=O)COC(=O)c1c2c(nc3ccccc13)/C(=C/c1ccco1)CC2 | 3.55 µM (active) | inactive | -0.614% [at 17.1 µM, percent relative to cAMP agonist control] | inactive | -6.16% [at 30.8 µM] |  |  | 
Cc1ccc(S(=O)(=O)/N=C2\SC(CC(=O)Nc3ccc(F)cc3)C(=O)N2c2ccccc2)cc1 (stereo not given) | inactive | inactive | 3.37% [at 17.1 µM, percent relative to cAMP agonist control] | inactive | -39.2% [at 30.8 µM] |  |  | 
NS(=O)(=O)c1ccc(Nc2nc3ccccc3nc2NS(=O)(=O)c2cccc([N+](=O)[O-])c2)cc1 | 75.7 µM (active) | inactive |  | inactive |  | inactive | inactive | 
CCOC(=O)c1c(C)[nH]c(CCC(=O)NCc2cccc(OC)c2)c1C | inactive | inactive |  | inactive |  | inactive | inactive | 
CCc1ccccc1Oc1nc(NC(C)C)nc2ccsc12 | inactive | inactive | 7.29% [at 17.1 µM, percent relative to cAMP agonist control] | inactive | -29.4% [at 30.8 µM] |  |  | 
COc1ccc2oc(C)c(C(=O)c3ccc(C)cc3)c2c1 | inactive | inactive | 14.7% [at 17.1 µM, percent relative to cAMP agonist control] | inactive | -20.6% [at 30.8 µM] |  |  | 
CN(c1ccccc1)S(=O)(=O)c1cccc(Cl)c1Cl | inactive | inactive |  | inactive |  | inactive | inactive | 
CC(C)OC(=O)NC(c1ccccc1)C(Cl)(Cl)Cl (stereo not given) | inactive | inactive | 4.21% [at 17.1 µM, percent relative to cAMP agonist control] | inactive | -2.25% [at 30.8 µM] |  |  | 
CCCCn1c(N)c(N(CCC(C)C)C(=O)Cc2ccc(S(=O)(=O)N3CCOCC3)s2)c(=O)[nH]c1=O | inactive | inactive |  | inactive |  | inactive | inactive | 
CCOC(=O)c1sc2nc(-c3ccco3)c3c(c2c1N)CC(C)(C)OC3 | 44.7 µM (active) | inactive | 7.15% [at 17.1 µM, percent relative to cAMP agonist control] | inactive | -5.49% [at 30.8 µM] |  |  | 
CCCc1cc(=O)[nH]c(SCC(=O)Nc2sc3c(c2C#N)CCC(C)C3)n1 (stereo not given) | 89.1 µM (active) | inactive | 4.56% [at 17.1 µM, percent relative to cAMP agonist control] | 0.135 µM (active) | -6.17% [at 30.8 µM] |  |  | 
O=C(NCc1ccccc1)c1ccc2nc(-c3ccco3)c(-c3ccco3)nc2c1 | 16.9 µM (active) | inactive |  | inactive |  | inactive | inactive | 
CC(C)OP(=O)(c1ccc(N(C)C)cc1)C(Nc1ccccc1)c1ccccc1 (stereo not given) | inactive | inactive |  | inactive |  | inactive | inactive | 
CCOc1cc(CNc2ccc(O)cc2)cc(Br)c1OCc1ccccc1 | 75.7 µM (active) | inactive |  |  |  | inactive | inactive | inactive [at 12.7 µM]

Structure (SMILES) | Potency [1] | Potency [2] | activation [3] | Potency [4] | activity change, negative = inhibition [5] | Potency [3] | Potency [5] | outcome [4]
O=C(O)c1ccc(NC2=C/C(=N/S(=O)(=O)c3cccs3)c3ccccc3C2=O)cc1 | 60.1 µM (active) | inactive |  | inactive |  | inactive | inactive | 
CC(C)[C@H](NC(=O)NCCc1ccc(F)cc1)C(=O)O | inactive | inactive | 8.32% [at 17.1 µM, percent relative to cAMP agonist control] | inactive | -8.58% [at 30.8 µM] |  |  | 
O=C(c1cccc(-n2cccc2)c1)N1CCN(S(=O)(=O)c2ccccc2)CC1 | 37.9 µM (active) | inactive |  | inactive |  | inactive | inactive | 
N#C/C(=C\c1ccc(C(=O)O)cc1)c1nc2sc3c(c2c(=O)[nH]1)CCCC3 | inactive | inactive | 10.5% [at 17.1 µM, percent relative to cAMP agonist control] | inactive | 7.93% [at 30.8 µM] |  |  | 
O=C(Cn1cc(SCc2ccc(Cl)cc2)c2ccccc21)N1CCCC1 | inactive | inactive |  | inactive |  | inactive | inactive | 
Cc1ccc(C(=O)OCC(=O)Nc2sccc2C(N)=O)cc1NC(=O)c1ccco1 | 26.9 µM (active) | inactive |  | inactive |  | inactive | inactive | 
O=C(/C=C/c1ccco1)Nc1cccc(C(=O)Nc2ccccc2C(=O)O)c1 | 3.98 µM (active) | inactive | 3.49% [at 17.1 µM, percent relative to cAMP agonist control] | inactive | 19% [at 30.8 µM] |  |  | 
Cc1ccccc1-c1nc(CS(=O)(=O)CC(=O)N(C)C2CCCCC2)c(C)o1 | inactive | inactive |  | inactive |  | inactive | inactive | 
CCCCN(CCCC)S(=O)(=O)c1ccc(C(=O)Nc2sc3c(c2C(N)=O)CCN(CC)C3)cc1 | inactive | inactive |  | inactive |  | inactive | inactive | 
CC1CN(C(=O)CCC(=O)NCc2ccccc2)c2ccccc2S1 (stereo not given) | inactive | inactive |  | inactive |  | inactive | inactive | 
CC(=O)c1ccc(NC(=O)CSc2nc(Nc3ccccc3)nc(N3CCOCC3)n2)cc1 | inactive | inactive |  | inactive |  | inactive | inactive | 
Cn1c(=O)c2c(-c3ccccc3Br)n(CCc3ccccc3)cc2n(C)c1=O | inactive | inactive |  |  |  | inactive | inactive | inactive [at 12.7 µM]
COc1ccc(OC)c(/C=C2\SC(=S)N(NS(=O)(=O)c3ccc(C)cc3)C2=O)c1 | 30.1 µM (active) | inactive |  | 47.8 µM (active) |  | inactive | inactive | 
CSc1nc(N2CCOCC2)c2c3c(sc2n1)CCC3 | inactive | inactive |  | inactive |  | inactive | inactive | 
CN(C)C(=O)c1cccc(-c2cnc3c(NC=O)cc(-c4ccc(F)cc4)cn23)c1 | inactive | inactive |  | inactive |  | inactive | inactive | 
Clc1cccc(Cl)c1C1Nc2cccc3cccc(c23)N1 | inactive | inactive |  | inactive |  | inactive | inactive | 
CC(=O)N(C(C)=O)N1C(=O)c2cccc3c(N4CCOCC4)ccc(c23)C1=O | inactive | inactive | 18.1% [at 17.1 µM, percent relative to cAMP agonist control] | inactive | 16.3% [at 30.8 µM] |  |  | 
O=C1NC(=O)C2(CCC(C(=O)O)C2)N1 (stereo not given) | inactive | inactive | 11.7% [at 17.1 µM, percent relative to cAMP agonist control] | inactive | 14.4% [at 30.8 µM] |  |  | 
Cc1cccc(C(=O)Nc2cccc(C(=O)OCc3cc(=O)n4c5c(sc4n3)CCCC5)c2)c1 | inactive | inactive |  | inactive |  | inactive | inactive | 
COc1cc(OC)c(NC(=O)N2CCC(CN3CCOCC3)CC2)cc1Cl | inactive | inactive |  | inactive |  | inactive | inactive | 

Reference: PubChem BioAssay (NCATS)
